# Whole data set: some 4,500 sequences, median “median log2 fold change of GCK-ALFA target abundance (FLAG IP / Myc IP barcode read proportion)” near 0.078, cut for the lowest 2% near -0.6. This excerpt belongs to a sample that is enriched for the lowest values.
# B1: GBRAP_74_6512 (protein)
# chain: MEELLAKLKEAAEAKDVDKLVALALEIAETGDKETIEKAAEIVVAFVEANLDTLTPEELEKLSDALATLADKLMELGGDSEVVNRVAETAVALEKKLLAL
# B2: GBRAP_52_5860 (protein)
# chain: MVEEALEKLRKAVEAMKAGKEEEAEKILKEIVENFDEETILAAAEAFAKEMATATPEEAEAAFRTAEMLGKILEEAGFDEEVVTLIEDTIGAAVARVEAA
# B3: GBRAP_139_3742 (protein)
# chain: SEMEKKVEEAAKKVAELKDDPEAVADYLTETIASVDEETAEKIARAAVEVLADLPVEERLALDDLILDKLEEAGVDEDKITIVEAELNGGLARHAYAEEL
# B4: GBRAP_139_3708 (protein)
# chain: SALEEKVAEAKELTKETLENPEESIKKIVELLLSVSEEDLEVVVKAIAETLSEFPLDTAEELADKLLEEVKKRSKDEDKVNIVEAVLNGALARKAYEEEL
# B5: GBRAP_80_6860 (protein)
# chain: DEARLAAARARLKALLPEAAALIDEVVAIAKELGVPNADIADLLDALAELAEVDPELAKELLEELLEDLREEKEAGDAENALATVRGYAGEALMEAEELE
# B6: GBRAP_95_7064 (protein)
# chain: EEDLEIAEDLIDTAEDLVEIGLYEQAARAAKAAVEELKEIGYTGELALRAAEVLVKVAEATGNEEAAELAKEVLEEIRKAGGDEKKIEELEKRLEKALKK
# B7: GBRAP_52_6171 (protein)
# chain: SAEKARKMAEELLEAIKAGDEEKVKKILEEIAKNYTDEEIAAMLREVAKRVPSLSPEDQERVVEAALELEDIAVKAGHDENVLQIEVARVAAAAYDALQA
# B8: GBRAP_53_6396 (protein)
# chain: AEKEIKEGLKELEALIKRVKADPTLDPKEVAKEASALFKALVAAGAPEEELVKLAKELAEAVKAKGLGVEVSTALAKAAAEAGAEEVQYVFTEAAVEDLE
# B9: GBRAP_160_4238 (protein)
# chain: SEEIEKLREEITDEAELLLDVLLESPKSQWPAYARAFAGDIVQIVEENENVSDETEEKVAELADEMVAELVAARDASPEELAALLERFVERIVKTVEEGV
# B10: GBRAP_128_3427 (protein)
# chain: STAAKVAEVEALLEAMLTADAAEAAALARRIAALMLASDLETVEAMVEVILSMLPKFTAEQLEILADALREARPEFTPEKQLLVSEVEVAALNEAEEKEE
# B11: GBRAP_160_4711 (protein)
# chain: MEVKEKLKKYVEEEFEEAKELIKGESIEQRAIIVEGTIGEIIMELFEEEEASDELIDEVDKIGDELVETILANPDLTEEEIEELIEKAEEEIKKAIDKYV
# B12: GBRAP_39_5693 (protein)
# chain: EEDEENEDHVSYLQALAAKRLYETGISLEEATKEAKKILEEEAKRNPELKELLEELIKLAEEKGDEAKEVLIGVAVLIEEGEPKEEIKEHIEKAIKYFKK
# B13: GBRAP_95_7034 (protein)
# chain: EDDKLALESALEVAVAAAELGDEEAAARALKEALELLKKAGKVKLDPELLKETIEVIREVGVKKLPKEEVLELLELLKESAETEEVKKLAEEAIEEVKKR
# B14: GBRAP_74_6536 (protein)
# chain: SEEKEKVIKEINEAETIEEAIEITEKVLETDDKELARAAVQELLLKAAERKDELTLEEAERLVEVIVRAFEKNGIVVETREEAEALNTVLTKALELEEKA
# B15: GBRAP_166_4984 (protein)
# chain: MEEELVEELKKYLEELAEKMKEAGPEERQELVAEAAERLAEAREKGLSREKLGELVEYLLRLAREVGIPISAVEGALSILADLDEEEIDILDEAARRVAA
# B16: GBRAP_128_3314 (protein)
# chain: MDEERLEEAREIVERMKEADLEELAELTRRLAELLGTLTPEERDIVAEIFREGLKELSAEKLDVVADVLREVRPSLDPETANVVADLEVEALNEAVEKEE
# B17: GBRAP_74_6519 (protein)
# chain: EEELLAALEAAAAAGDAATAVALARRIVAEGSLEAVERAARIMVAFVERHADALSPEELEAVADALAELADELMLRGGDSEVVLAVARAAVALEERRRAL
# B18: GBRAP_128_3579 (protein)
# chain: SVEEVRAEVRALLEAMKTADAAEQKAIATEIATRFTTLTPEERRAAAETIEELLPELSAEQLDILADALRAARPTADPEAANLLADVEVAALNEALEKEE
# B19: GBRAP_160_4226 (protein)
# chain: METVEKIVKVFRDTFLEALELIEGESAEERAVILDVAVGEVILEVSEIEEATDEMEEVVDKKAEALAAALLAAADASAAERRALVDKAAAELRKELEKIE
# Molecular target: GABARAP, O95166
# Experiment: median log2 fold change of GCK-ALFA target abundance (FLAG IP / Myc IP barcode read proportion) (log2 ratio); each designed protein is fused to an ALFA-tag nanobody in HEK293 cells to bring the named protein to FLAG-tagged glucokinase (GCK); Myc marks an untargeted standard; higher = target protein stabilised (more abundant)
# Details: target protein: 3xFLAG-MCP-GCK-ALFA reporter; HEK293 landing pad (RPLP)
# Method: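 LABEL-seq trans screen in HEK293 landing-pad cells. Each de novo designed 100-aa effector handle, binding the indicated effector (E3 ligase, DUB or autophagy protein), is fused to a constant NbALFA target handle and induced with 2 ug/mL doxycycline. A FLAG-MCP-GCK-ALFA target and a Myc-MCP standard reporter were transfected, and after 48 h circRNA barcodes were recovered by anti-FLAG and anti-Myc IP and sequenced. The value is the median across barcodes (at least 3 per design) of log2(FLAG/Myc read-proportion ratio), with the two transfection replicates pooled. Negative values mean degradation and positive values mean stabilisation of the target.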
# GABARAP, O95166, sequence (O95166 whole entry, the tested form may be a part): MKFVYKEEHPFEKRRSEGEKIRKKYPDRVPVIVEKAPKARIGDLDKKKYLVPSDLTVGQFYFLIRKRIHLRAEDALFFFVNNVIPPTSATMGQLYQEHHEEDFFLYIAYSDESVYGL
row,Binder,median log2 fold change
1,B1,0.23
2,B2,0.165
3,B3,0.187
4,B4,0.163
5,B5,-0.593
6,B6,0.373
7,B7,-0.631
8,B8,0.274
9,B9,-0.458
10,B10,0.18
11,B11,-0.152
12,B12,0.24
13,B13,0.352
14,B14,-0.769
15,B15,0.23
16,B16,0.162
17,B17,-0.0734
18,B18,0.177
19,B19,-0.651
